Compounds with a hit are over-represented: about 2.2% of the library has one in this group of screens.
IEC-6 tox-1 – counter-screen for KLF5 inhibitors: cytotoxicity in IEC-6 cells; AID 1825; 0.78% of 290,000 active; IEC-6 cytotoxicity, luminescence viability; inhibition, % at 5 µM;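 further: 0% = plate median of test compound wells and 100% = cytotoxic reference compound wells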
aSyn 5UTR inh – 5' untranslated region of α-synuclein, MLPCN primary screen. 0.82% of 300,000 active. alpha-synuclein 5'UTR reporter, inhibitor activity. inhibition, % (tested at 7.5 µM); in the data active means inhibition above about 60%; inconclusive means no clear call, values can overlap the other calls;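 further: H4 neuroglioblastoma cells stably carrying SNCA 5'UTR luciferase fusion; 0% = DMSO wells and 100% = positive control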
BaF3 tox – parental Ba/F3 viability inhibition as JAK2V617F counter-screen. CellTiter-Glo ATP luminescence. inhibition, % at 5.6 µM. 1.1% of 220,000 active. AID 1486;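 active means inhibition above a per-campaign cutoff, the mean inhibition of all tested compounds plus 3 SD, cut at about 27% in these data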;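 further: 0% = DMSO wells and 100% = JAK Inhibitor I control wells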
APP transl inh – APP translation inhibition; inhibition, % at 2 µM; 0.82% of 190,000 active; SH-SY5Y APP 5'UTR-luciferase reporter, luminescence; AID 1285;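 active means inhibition above a set limit, derived from the sample mean plus 3 SD, cut at about 45% in these data; inconclusive means one replicate passes the limit while the other fails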
Ba/F3 V617F tox – reduce viability of Ba/F3 cells dependent on JAK2V617F; Ba/F3 EpoR-JAK2V617F viability, ATP luminescence; inhibition, % at 5.6 µM; 1.1% of 220,000 active; AID 1446;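 active means inhibition above the campaign mean plus 3 SD over all tested compounds, cut at about 24% in these data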;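 further: cytokine-independent growth of Ba/F3 cells driven by EpoR plus mutant JAK2; 0% = DMSO-treated cells and 100% = JAK inhibitor I control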
KLF5 inh – inhibitors of KLF5 expression. DLD-1 KLF5 promoter-luciferase reporter, luminescence. inhibition, % at 5 µM. 0.23% of 290,000 active;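 active means inhibition above a per-plate limit of that plate's mean compound inhibition plus 3 SD, cut at about 60% in these data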;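 further: 0% = DMSO wells and 100% = LY294002 at 200 µM; higher means less KLF5 promoter-driven luciferase light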
KLF5 inh confirm – confirmation of KLF5 inhibitors; AID 1834; shares compounds with KLF5 inh; inhibition, % at 4 µM; 79% of 610 active; DLD-1 KLF5 promoter firefly luciferase reporter, luminescence;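 active means inhibition above a set limit taken from the earlier primary screen, cut at about 63% in these data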;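 further: 0% = DMSO wells and 100% = LY294002 at 200 µM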
IEC-6 tox-2 – rat IEC-6 cytotoxicity, KLF5 inhibitor counter-screen; shares compounds with KLF5 inh; IEC-6 rat intestinal cells, viability luminescence; inhibition, % at 4 µM; 56% of 610 active; in the data active means inhibition above about 23%;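 further: cells exposed to compounds for 48 hours before viability read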
IEC-6 tox confirm – IEC-6 cytotoxicity, confirmation assay | IEC-6 rat intestinal epithelial viability, luminescence | 63% of 1,900 active | inhibition, % at 5 µM | shares compounds with IEC-6 tox-1;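 further: 0% = vehicle and 100% = reference cytotoxic drug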
An asterisk follows results filed as active; u = inconclusive; x = no result given. Unless noted, no stated cut-off is given here; in the data, active means inhibition above about 22%; inactive means the rest.

SMILES	IEC-6 tox-1	aSyn 5UTR inh	BaF3 tox	APP transl inh	Ba/F3 V617F tox	KLF5 inh	KLF5 inh confirm	IEC-6 tox-2	IEC-6 tox confirm
C=CCN1C(=O)c2ccc(C(=O)N(CC)CC(=O)Nc3cc(Cl)ccc3C)cc2C1=O	x	12	x	x	x	x	x	x	x
OC1(c2cccs2)CN(c2ccc(Br)cc2)C2=[N+]1CCCS2 (stereo unspecified)	-5	-25	-4	x	-2	-6	x	x	x
Cc1cc(C)c2nc(NC(=O)c3ccc(OCC4CCCO4)cc3)sc2c1 (stereo unspecified)	1	-21	5	-14	-2	97*	99*	-3	x
Oc1cccc2ccc(Nc3ccccn3)nc12	-3	98*	76*	80*	98*	105*	102*	14	x
CC(C)c1nc2cc(C(=O)N3CCNC(=O)C3c3ccc(F)cc3)ccc2o1 (stereo unspecified)	2	6	x	x	x	-23	x	x	x
CCCCCCCCCn1c2c(c(=N)c3c1CCC3)CCCC2	64*	90*	93*	2	102*	76*	114*	42*	55*
COc1cc2c(c(OC)c1OC)-c1ccc(OC)c(=O)cc1[C@@H](NC(C)=O)CC2	96*	96*	x	x	x	79*	88*	81*	83*
CN1/C(=C\C(=O)COC(=O)CNC(=O)c2ccccc2F)C(C)(C)c2ccccc21	8	12	8	x	15	-15	x	x	x
CN1CCN(S(=O)(=O)c2cccs2)CC1	0	-18	0	19	-1	-31	x	x	x
Cc1ccc(NC(=S)N(CCCN2CCOCC2)Cc2ccco2)cc1C	-6	x	9	-20	-1	-15	x	x	x
Cc1ccc(NC(=O)CSCC(=O)N(C)CC(=O)Nc2cccc3ccccc23)cc1	x	17	x	x	x	x	x	x	x
COc1ccc(N(C(C)C(=O)N2CCC(Cc3ccccc3)CC2)S(C)(=O)=O)cc1 (stereo unspecified)	3	24	5	12	2	-5	x	x	x
COc1ccc(Cl)cc1NC(=O)CN(C)CC(=O)Nc1ccccc1N1CCOCC1	77*	112*	76*	83*	83*	66*	77*	57*	x
C=CCN(C(=O)CSC1=NC(=O)CN1C(C)=O)c1nc(C)c(-c2ccccc2)s1	-9	-118	8	-35	2	-56	x	x	x
CCOC(=O)c1cccc(N2C(=O)C3C4C=CC(CC4)C3C2=O)c1 (stereo unspecified)	3	10	x	x	x	-21	x	x	x
COc1cccc(N2CCN(c3ccc4nnc(CCC(=O)Nc5ncccc5C)n4n3)CC2)c1	6	9	x	x	x	-18	x	x	x
Cc1ccc(OCC(=O)Nc2cc(S(=O)(=O)N3CCOCC3)ccc2Cl)c([N+](=O)[O-])n1	5	15	-3	x	0	-8	x	x	x
CCOc1ncccc1C(=O)N1CCN(c2cc(Cl)ccc2C)CC1	82*	57	68*	91*	65*	68*	78*	64*	61*
O=[N+]([O-])c1ccc(Nc2nccc(Cl)n2)cc1	x	-44	x	x	x	x	x	x	x
COC(=O)c1[nH]c2c(c1C)C(=O)CC(c1cccc(OC)c1)C2 (stereo unspecified)	86*	41	x	x	x	78*	89*	64*	62*
COc1cccc(/C=N/NC(=O)c2cc3c(OC)ccc(OC)c3[nH]2)c1O	12	23	x	x	x	88*	72*	-2	x
CCCCCCCCC[n+]1cccc2c3ccccc3ccc21	60*	69*	92*	29	101*	75*	71*	39*	72*
CC1CCN(Cc2c(C(=O)N/N=C/c3cc(Br)ccc3O)nnn2-c2nonc2N)CC1	57*	77*	x	x	x	70*	84*	42*	62*
Nc1ccc(C(=O)n2c3ccccc3c3ccccc32)cc1	83*	117*	73*	94*	68*	79*	85*	60*	58*
CCNC(=S)NNC(=O)c1cc(-c2ccc(OCC)cc2)nc2ccccc12	14	56	31*	-127	24*	81*	79*	0	x
SMILES	IEC-6 tox-1	aSyn 5UTR inh	BaF3 tox	APP transl inh	Ba/F3 V617F tox	KLF5 inh	KLF5 inh confirm	IEC-6 tox-2	IEC-6 tox confirm
CCCC(=O)NC(C)c1nc(-c2ccc(C)cc2)no1 (stereo unspecified)	x	-23	x	x	x	x	x	x	x
O=C(Nc1ccccc1)Nc1ccno1	5	-34	1	x	-7	-22	x	x	x
CCOC(=O)c1sc(NC(=O)c2cc3ccccc3o2)nc1C	6	-113	2	-116	4	82*	62*	-4	x
CCCCn1c(N)c(N(CCOC)C(=O)CSCc2cccc(C)c2)c(=O)[nH]c1=O	x	-10	x	x	x	x	x	x	x
COc1ccc(C(=O)Nc2ccc(NC(=O)c3ccccn3)cn2)cc1	-5	-35	x	x	x	-21	x	x	x
CC(=O)Nc1nc(-c2ccc3ccccc3c2)cs1	8	-143	x	x	x	-140	x	x	x
CC1CCc2nc(NC(=O)Cc3cccs3)sc2C1 (stereo unspecified)	-2	-160	1	-105	-2	-94	x	x	x
CCOc1ccc(-c2cc(N3C(=O)Nc4ccccc4N3O)n[nH]2)cc1	70*	-7	77*	25	76*	69*	2	19	2
COc1cc(OC)c2cc(C(=O)N/N=C/c3ccccc3O)[nH]c2c1	15	-31	x	x	x	84*	57	2	x
CCC(=O)NC(c1cccs1)c1ccc2cccnc2c1O (stereo unspecified)	28*	80*	59*	85*	77*	78*	91*	81*	x
Cn1c(N)c(C(=O)Nc2ccc(-c3ccccc3)cc2)sc1=S	6	-1	2	x	3	-9	x	x	x
Cc1nc(SCC(=O)Nc2nc3ccccc3s2)c(C#N)c(C)c1C	5	100*	9	64*	1	96*	108*	27*	x
CCOC(=O)/C(C)=N/Nc1nc(-c2ccc(NC(C)=O)cc2)cs1	-4	-45	5	x	-1	-66	x	x	x
COc1cccc(C(=O)Nc2sc3c(c2C#N)CCN(C(C)=O)C3)c1	77*	-14	81*	92*	76*	74*	79*	56*	26*
O=c1[nH]c(N2CCCCC2)nc2ncn(Cc3ccccc3)c12	-2	-6	1	x	-4	-8	x	x	x
O=C(Nc1cccc(-n2cnnn2)c1)c1ccc(OC(F)(F)F)cc1	3	11	x	x	x	-7	x	x	x

Screening data from PubChem BioAssay.
